Some test systems named below: NCI-H23 lung; NCI-H226 lung; NCI-H322M lung; HOP-62 NSCLC; NCI-H460 lung; HOP-92 NSCLC; NCI-H522 lung; A549/ATCC NSCLC; 786-0 renal; COLO 205 colon.
What all share (experiment): NCI-60 one-dose screen, 48 h (100 = growth as untreated, 0 = no growth, -100 = all killed)
Conditions in all cases: 10 µM unless noted

About 83,000 compounds went through this panel and 20% of them were active in at least one assay; those are over-represented in the sample as a whole.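 Each cell line was grown in a 96-well plate and treated with one concentration of compound for 48 hours. Values below 10 were considered active.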 A number with no mark means an inactive call. Calls of active or inactive are those of the source.

As for `C#Cc1cccc(Nc2ncnc3ccc(-c4cncc(NS(C)(=O)=O)c4)cc23)c1`, the growth is 26.5% in the experiment on NCI-H23 lung; 45% in the experiment with NCI-H226 lung; 1.41% (active) with NCI-H322M lung; 32% in the experiment with HOP-62 NSCLC; 51.6% in the experiment on NCI-H460 lung; -12.2% (active) in the experiment with HOP-92 NSCLC. The growth in the experiment on NCI-H522 lung is 3.44% (active); with A549/ATCC NSCLC, 48.8%; with 786-0 renal it was 40.6%; in the experiment on COLO 205 colon, 17.7%.
Consider `Cc1ccc2c3c(c(=O)[nH]c2c1)C1(C(C#N)=C(N)O3)c2cc(Br)ccc2-c2ccc(Br)cc21`, for which the growth is 6.8% (active) with NCI-H23 lung; -17% (active) with NCI-H226 lung; 16.5% with NCI-H322M lung; -27.5% (active) in the experiment with HOP-62 NSCLC; -56.5% (active) in the experiment on NCI-H460 lung; -10.8% (active) in the experiment with HOP-92 NSCLC. Further, the growth with NCI-H522 lung was -8.2% (active); in the experiment on A549/ATCC NSCLC, -42.4% (active); in the experiment with 786-0 renal it was -19.5% (active); in the experiment with COLO 205 colon it was -51.8% (active).
With `CC1Cc2c(Cl)ncnc2N(C)c2ccc(F)cc21` (stereo not given), the growth with NCI-H23 lung is 103%; in the experiment with NCI-H226 lung, 94.5%; in the experiment on NCI-H322M lung, 99.5%; with HOP-62 NSCLC, 93.2%; with NCI-H460 lung it was 108%; in the experiment with HOP-92 NSCLC it was 65.8%. Besides, the growth with NCI-H522 lung is 89.3%; with A549/ATCC NSCLC it was 70%; in the experiment with 786-0 renal it was 79%; with COLO 205 colon, 92.5%.
For the compound `COc1ccc(-c2ccc3cnc4sc(-c5ccc(OC)cc5)nc4c3n2)cc1`, the growth in the experiment with NCI-H23 lung was 91%; in the experiment with NCI-H226 lung, 85.7%; in the experiment with NCI-H322M lung it was 86.7%; in the experiment with HOP-62 NSCLC, 97.8%; with NCI-H460 lung, 102%; in the experiment on HOP-92 NSCLC, 100%. The growth in the experiment on NCI-H522 lung was 87.4%; in the experiment on A549/ATCC NSCLC, 93.1%; in the experiment on 786-0 renal, 106%; with COLO 205 colon, 104%.
Turning to `c1cc2[nH]ncc2cc1-c1nc2ccc3[nH]ncc3c2c2c1CCCC2`, the growth with NCI-H23 lung was 12.9%; with NCI-H226 lung, 29.4%; in the experiment on NCI-H322M lung, 23.7%; in the experiment with HOP-62 NSCLC, 22.7%; with NCI-H460 lung, 13.6%; in the experiment on HOP-92 NSCLC, 16.9%. The growth in the experiment on NCI-H522 lung was -28.2% (active); in the experiment with A549/ATCC NSCLC it was 5.84% (active); in the experiment on 786-0 renal it was 19.7%; with COLO 205 colon, 3.57% (active).
`CSc1nnc(-c2cnn3c2NC(c2ccccc2)C3)n1-c1ccc(C(F)(F)F)cc1` (stereo not given): the growth with NCI-H23 lung was 72.6%; in the experiment with NCI-H226 lung, 73.5%; in the experiment on NCI-H322M lung, 72.3%; in the experiment with HOP-62 NSCLC, 61.1%; in the experiment on NCI-H460 lung it was 61.8%; in the experiment on HOP-92 NSCLC, 64.3%. In addition, the growth with NCI-H522 lung was 26.1%; in the experiment with A549/ATCC NSCLC it was 45.5%; with 786-0 renal it was 66.1%; in the experiment on COLO 205 colon, 63.9%.
On to `Fc1cc2c(cc1Cl)N(c1ncnc3ccc(-c4cnc5[nH]ncc5c4)cc13)CC2`, for which the growth with NCI-H23 lung is 73.3%; with NCI-H226 lung it was 49.5%; in the experiment with NCI-H322M lung it was 52.1%; in the experiment on HOP-62 NSCLC, 54.8%; in the experiment on NCI-H460 lung it was 54.7%; in the experiment on HOP-92 NSCLC, 34.5%. The growth with NCI-H522 lung is 55.9%; with A549/ATCC NSCLC, 44%; in the experiment on 786-0 renal, 65%; with COLO 205 colon, 79.2%.
For the compound `CCc1n(Cc2ccc3ccccc3c2)cc[n+]1Cc1ccc2ccccc2c1`, the growth in the experiment with NCI-H23 lung was -14.6% (active); with NCI-H226 lung, 6.75% (active); with NCI-H322M lung it was 44.3%; with HOP-62 NSCLC, 11.9%; in the experiment with NCI-H460 lung, 5.54% (active); with HOP-92 NSCLC it was -31.4% (active). Besides, the growth is -25.4% (active) in the experiment on NCI-H522 lung, 28.5% in the experiment with A549/ATCC NSCLC, 35.7% in the experiment with 786-0 renal and -67.5% (active) in the experiment on COLO 205 colon.
As to `Cc1ccc(-c2nc(/C=C3/C(=O)Nc4ccccc43)c3ccccn23)cc1`, the growth is 72.6% in the experiment on NCI-H23 lung; 88.7% in the experiment on NCI-H226 lung; 88% in the experiment with NCI-H322M lung; 91.8% in the experiment on HOP-62 NSCLC; 40.7% in the experiment on NCI-H460 lung; 105% in the experiment on HOP-92 NSCLC. Besides, the growth was 57.7% in the experiment with NCI-H522 lung, 75.1% in the experiment with A549/ATCC NSCLC, 104% in the experiment on 786-0 renal and 92.2% in the experiment on COLO 205 colon.
`Oc1ccc(CCn2c(O)c(/C=C3\CN=c4ccccc4=N3)sc2=S)cc1`: the growth in the experiment with NCI-H23 lung is 59.1%; in the experiment on NCI-H226 lung it was 88.7%; in the experiment on NCI-H322M lung, 78.7%; in the experiment on HOP-62 NSCLC it was 65.8%; in the experiment with NCI-H460 lung it was 83.3%; in the experiment on HOP-92 NSCLC it was -14.4% (active). Further, the growth in the experiment with NCI-H522 lung was 18.5%; in the experiment on A549/ATCC NSCLC, 82.1%; with 786-0 renal, 28.3%; in the experiment on COLO 205 colon, 103%.
Take `C=CCc1c(O)c(C(=O)/C=C/c2ccc(Cl)cc2)c(OC)c2ccoc12`: the growth in the experiment on NCI-H23 lung is 57.1%; in the experiment with NCI-H226 lung, 28.7%; in the experiment with NCI-H322M lung, 75.8%; in the experiment with HOP-62 NSCLC, 85.4%; with NCI-H460 lung, 49.8%; in the experiment on HOP-92 NSCLC, 48.6%. Further, the growth in the experiment with NCI-H522 lung is 35.7%; in the experiment with A549/ATCC NSCLC, 47.3%; in the experiment with 786-0 renal, 78%; in the experiment with COLO 205 colon, 73.7%.
Turning to `CC(C)CCC[C@@H](C)[C@H]1CC[C@H]2[C@@H]3CC=C4C[C@@H](C(C(=O)O)C(=O)O)CC[C@]4(C)[C@H]3CC[C@]12C`, the growth with NCI-H23 lung is -48% (active); with NCI-H226 lung, -62.9% (active); with NCI-H322M lung, -0.312% (active); in the experiment on HOP-62 NSCLC it was -54.8% (active); in the experiment on NCI-H460 lung, -71.5% (active); in the experiment with HOP-92 NSCLC, 8.17% (active). Further, the growth is -28.7% (active) with NCI-H522 lung, -51.7% (active) in the experiment with A549/ATCC NSCLC, -58.6% (active) in the experiment with 786-0 renal and -91.1% (active) in the experiment on COLO 205 colon.

The values are drawn from PubChem BioAssay (NCI).
